In the library only some 22% were active in any assay of this set; here they are far more common.
Shiga toxin inh – Shiga toxin inhibition; Vero cells, Shiga toxin protein synthesis inhibition reporter; inhibition, % at 38.7 µM; hit rate 9.2% among 290,000; in the data active = inhibition mostly above about 28%, no sharp cut-off; inactive = mostly below about 43%
Pf growth 48h – inhibits P. falciparum growth in the first generation, 48 h. P. falciparum luciferase growth in erythrocytes, 48 h. AID 504832. hit rate 5.9% among 310,000. Potency, µM (series often up to 28.7 µM), actives largely listed as inhibitors
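A one-generation exposure of luciferase-tagged malaria parasites in RPMI 1640/Albumax erythrocyte culture, 37 C and 5% CO2. Inhibition is inferred from decreased luminescence after adding detection reagent.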
LmPK inhibitor – LmPK (Leishmania mexicana) enzyme inhibition; AID 1721; Potency, µM (doses to about 57.5 µM), most hits filed as inhibitors; Q27686; purified LmPK, Kinase-Glo ATP luminescence, 1 h; hit rate 0.37% among 290,000
Target sequence (Q27686 whole entry, looked up): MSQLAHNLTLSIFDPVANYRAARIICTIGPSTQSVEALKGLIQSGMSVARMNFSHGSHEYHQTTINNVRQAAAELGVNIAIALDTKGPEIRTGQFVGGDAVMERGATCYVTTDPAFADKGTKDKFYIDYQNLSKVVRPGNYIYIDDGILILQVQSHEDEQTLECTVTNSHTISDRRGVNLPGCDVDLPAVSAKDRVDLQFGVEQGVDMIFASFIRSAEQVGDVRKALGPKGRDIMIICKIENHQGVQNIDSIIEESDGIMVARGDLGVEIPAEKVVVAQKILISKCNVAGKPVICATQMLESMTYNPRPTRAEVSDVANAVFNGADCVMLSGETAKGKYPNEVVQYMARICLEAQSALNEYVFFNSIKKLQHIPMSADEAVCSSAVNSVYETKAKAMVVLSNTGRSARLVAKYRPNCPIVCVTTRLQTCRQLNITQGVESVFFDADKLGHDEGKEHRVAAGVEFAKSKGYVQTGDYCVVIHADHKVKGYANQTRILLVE
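ATP generated from ADP (0.1 mM) and PEP (0.5 mM) by 0.1 nM LmPK over 1 h at room temperature (pH 7.2 imidazole buffer) was detected by coupled luciferase luminescence. Values were normalized to uninhibited and no-enzyme wells.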
Cycloheximide cs – affects cycloheximide protein synthesis inhibition readout, counter-screen; cell reporter, cycloheximide protein synthesis inhibition counterscreen; hit rate 12% among 300,000; max response, %; in the data active = max response mostly above about 13%, no sharp cut-off; inactive = mostly below about 14%; note: read at 38.3 µM for the half of the compounds with a filed dose
Pf growth 96h – P. falciparum growth inhibition at 96 hour, primary screen for plastid delayed-death inhibitors; P. falciparum luciferase reporter growth, 96 h; Potency, µM (highest dose often 28.7 µM), most hits filed as inhibitors; hit rate 6.9% among 320,000; AID 504834
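P. falciparum expressing integrated firefly luciferase grown in erythrocytes (2% hematocrit, 0.05% parasitemia final) with compounds for 96 hours at 37 C, 5% CO2. Growth inhibition read as loss of luminescence after adding luciferase detection reagent.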
Hits are given with their value; n = inactive; u = inconclusive; x = no result given; ! = a repeat was not active; [ ] = another dose, or the depositor's remark. Unless noted, calls come from the whole dose curve; as a rule, active = well fitted inhibition curve with a large enough effect; inconclusive = small, poorly fitted or top-dose-only effect, or another doubt; inactive = no such curve, though single readings can be large or run the other way.

SMILES	Shiga toxin inh	Pf growth 48h	LmPK inhibitor	Cycloheximide cs	Pf growth 96h
N=c1oc2ccc(Cl)cc2cc1C(=O)Nc1ccc(F)cc1	44	n	n	24	n
Cc1ccc(C(=O)c2ccccc2C(=O)Nc2ccccc2)cc1	x	u	x	x	n
COc1cccc(C2=NOC(C(=O)N3CCc4ccccc4C3)C2)c1 (stereo not drawn)	26	n	n	12	u
O=C(c1ccccc1)N1CCN(C(=O)c2nn3c(C(F)(F)F)cc(-c4ccccc4)nc3c2Br)CC1	n	8.3µM	n	n	n
Cc1ccccc1C(=O)Nc1nnc(-c2ccco2)o1	57	u	n	33	u
O=C(O)CNS(=O)(=O)c1ccc(F)cc1	n	n	n	n	u
COc1cccc(C(=O)N2CCCC(c3nc(-c4cccs4)no3)C2)c1 (stereo not drawn)	n	n	n	n	9.3µM
Cc1ccc(CNC(=O)c2c(-c3ccccc3Cl)noc2C)cc1	n	n	n	n	n
CSc1ccc(/C=N/N2CCN(Cc3ccccc3)CC2)cc1	49.1	n	n	30.0	n
Cc1nnc(SCC(=O)N/N=C/c2cn(-c3ccccc3)nc2-c2ccccc2)n1-c1ccccc1	n	n	n	n	n
O=C(NCC(c1ccco1)N1CCc2ccccc2C1)c1ccc(Br)cc1 (stereo not drawn)	x	u	x	x	n
CN1CCN(c2c(F)cc3c(=O)c(C(=O)O)cn4c3c2OCN4C)CC1	n	n	n	n	15.1µM!
COc1ccc(-n2c3c(c(=O)[nH]c2=O)C(NC(=O)c2ccncc2)(C(F)(F)F)C(=O)N3)cc1 (stereo not drawn)	n	n	n	n	n
O=C(COC(=O)c1ccc([N+](=O)[O-])s1)NCc1ccccc1	n	n	n	n	u
CCn1ccc(C(=O)Nc2ccc(N(C)C(C)=O)cc2)n1	45.5	n	n	22.9	n
O=C(CCc1ccc(O)cc1)c1c(O)cc(O)cc1O[C@@H]1O[C@H](CO)[C@@H](O)[C@H](O)[C@H]1O	n	u	n	n	n
Cn1c(=O)n(C)c2cc(N3CCOCC3)c(NC(=O)c3ccc(F)cc3)cc21	n	u	n	n	9.28µM
O=C(Cn1cnc2ccccc2c1=O)c1ccc(Cl)cc1	120	n	n	44	n
COc1ccc(C(=O)NNC(=O)COC(=O)c2sccc2C)cc1	x	n	x	x	n
C=CCN1C(=O)c2ccc(C(=O)OCC(=O)N3CCN(c4ccccc4)CC3)cc2C1=O	x	n	x	x	n
Cc1nnc(SCC(=O)Nc2ccc([N+](=O)[O-])cc2)n1CC1CCCO1 (stereo not drawn)	n	n	n	n	n
COc1cc(/C=C/C(=O)N2CC(C)OC(C)C2)cc(OC)c1OC (stereo not drawn)	n	n	n	n	n
COc1cccc(C2CC(c3cccs3)=NN2C(=S)Nc2ccccc2)c1OC (stereo not drawn)	n	u	n	n	n
CCCCCCCCCCCCOC1OC(CO)C(O)C(O)C1NC(C)=O (stereo not drawn)	n	n	n	n	n
CCc1c(C)c(C#N)c2nc3ccccc3n2c1NCc1ccccn1	n	u	n	n	n
SMILES	Shiga toxin inh	Pf growth 48h	LmPK inhibitor	Cycloheximide cs	Pf growth 96h
COc1cccc(CC2(CO)CCCN(Cc3ccccc3Cl)C2)c1 (stereo not drawn)	n	n	n	n	10µM
COCCN(CC1CCCN(C2Cc3ccccc3C2)C1)C(=O)c1cccc(C)c1 (stereo not drawn)	n	u	n	n	n
COc1ccc(C(OCC(O)CN2CCC(O)CC2)c2ccc(OC)cc2)cc1 (stereo not drawn)	n	n	n	n	n
CSC(=CC(=O)c1ccc(F)cc1)SC	n	n	n	26.2	n
COc1cccc(-n2c(C)c3c(OC)cccc(=O)c3c2C)c1	n	4.1µM	n	n	u
Cc1nc(Nc2cc(F)ccc2C)c2nnn(Cc3ccccc3)c2n1	n	n	n	n	n
COc1cccc(C(=O)NC2CC3CCCC(C2)N3S(=O)(=O)c2ccccc2)c1 (stereo not drawn)	n	u	n	n	u
COc1cccc(CN2CCN(CCCc3ccccc3)C(CCO)C2)c1O (stereo not drawn)	n	n	n	n	7.4µM
COc1ccc(C(=O)Nc2ccc(CN3CCS(=O)(=O)CC3)cc2)cc1	n	n	n	n	n
Cc1ccc(-c2nnc(N(C)C(=O)c3ccccn3)s2)cn1	n	n	n	13	u
COc1ccc(-c2cc(-c3ccc(C)cc3)n[nH]2)c(O)c1	94	u	n	44	n
COc1ccc(-n2nnnc2/C=C/Nc2cc(C(F)(F)F)ccc2OC)cc1	n	u	n	n	u
COc1ccccc1/C=N/N1CCN(c2ccc(Cl)cc2)CC1	x	n	n	n	n
Cc1ccc2cc(C(c3nnnn3Cc3ccccc3)N3CCc4ccccc43)c(=O)[nH]c2c1C (stereo not drawn)	n	10.4µM	n	n	x
CC(C)NC(=O)c1ccc(CSCc2ccccc2Cl)o1	n	1.5µM	n	27	4.7µM
Cc1ccccc1OCCC(=O)OCC(=O)NNC(=O)c1cccs1	x	n	x	x	n
CCc1ccc(CNC(=O)c2ccc(OC3CCN(C(C)=O)CC3)c(OC)c2)nc1	n	n	n	n	n
COc1ccc(C(=S)Nc2ccc(N(C)C)cc2)cc1	78	n	n	37	x
Cc1coc2c(C)c3oc(=O)c(CCC(=O)N(C)CC(=O)O)c(C)c3cc12	n	n	n	n	n
COc1ccc(N(C)C(=S)Oc2ccc(C(=O)Nc3ccccc3)cc2)cc1	n	u	n	n	u
CCN(CC)c1ccc(N=Cc2c(O)n(Cc3ccco3)c(=O)[nH]c2=O)cc1	n	11.7µM	n	n	u
COc1ccc(S(=O)(=O)N2c3ccccc3OCC2C(C)(C)C)cc1 (stereo not drawn)	n	11.7µM	n	n	14.7µM
O=C(Nc1cccc(C(F)(F)F)c1)C1CCCN(c2ncccn2)C1 (stereo not drawn)	n	n	n	n	n[5.75 µM]
Cc1ccnc(NC(=O)c2cc3c(=O)oc4ccc(C)cc4c3s2)c1	n	n	n	n	n
CC(C)(C)c1ccc(C(=O)N2CCC(=O)N(C(COCc3ccccc3)Cc3ccccc3)CC2)cc1 (stereo not drawn)	n	9.3µM	n	n	12µM
c1ccc(C[n+]2c(-c3ccccc3)csc2Nc2ccccc2)cc1	n	u	n	15	9.3µM
CCN(CC(=O)Nc1cc(Cl)ccc1C)C(=O)c1nc2nc(C)cc(C)n2n1	x	n	x	x	n
COc1cc(C(=O)NCc2nnc(SCC(=O)NC3CCCC3)o2)cc(OC)c1OC	n	n	n	n	8.28µM
